In PubChem BioAssay (Tox21):
Several values for one entry are separate records, joined by “and”; a condition that tells them apart may be missing. Identical values can stand only once. Inconclusive results are not listed. Where a call stands in place of a potency, no number is given. The source holds several records for some structures; these can differ, active in one and inactive in another. Activity calls are given as the source filed them. Unless noted, the call rests on the fitted dose curve; in most records, active means well fitted curve in the direction sought with a large enough effect in the repeat runs; inconclusive means weak or mixed curves; inactive means no such curve, though single readings can be large; an effect the other way counts as inactive or inconclusive.

Legend:
[1] = biological target: Progesterone receptor (Homo sapiens) (UniProt P06401); test: qHTS assay to identify small molecule agonists of the progesterone receptor (PR) signaling pathway (AID 1346784; calls by dose curve; further: nearly all actives have a fitted effect of over 30% in size; further: potency means the concentration at half of the fitted maximal effect)
Procedure, shortened: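 Reporter assay, GripTite PR-UAS-bla HEK 293T cells: 16 hr exposure to DMSO-dissolved compounds at 37C, 5% CO2, in steroid-depleted (2% charcoal-stripped FBS) medium; beta-lactamase measured by FRET fluorescence.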

[2] = biological target: Progesterone receptor (Homo sapiens) (UniProt P06401); test: qHTS assay to identify small molecule antagonists of the progesterone receptor (PR) signaling pathway (AID 1346795; active means well fitted inhibition curve with a large enough effect in the signal ratio in the repeat runs, not every such curve was filed as active; the % refers to the signal ratio; further: potency means the concentration at half of the fitted maximal effect)
Procedure, shortened: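 Stimulus R5020 at 1 nM final; cells HEK293T PR-UAS-bla; medium with 2% charcoal-stripped FBS; compound exposure 16 hr at 37C, 5% CO2; detection by FRET beta-lactamase substrate, 2 hr, room temperature.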

[3] = qHTS assay to identify small molecule antagonists of the progesterone receptor (PR) signaling pathway - cell viability counter screen (AID 1346798); further: nearly all actives have a fitted effect of over 50% in size; further: potency means the concentration at half of the fitted maximal effect
Procedure, shortened: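 In the same plates used for the beta-lactamase readout, cell viability of compound- and R5020-treated PR-UAS-bla HEK293T cells (16 hr, 37C) was assessed by CellTiter-Glo luminescence.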

[4] = qHTS assay to identify small molecule agonists of the progesterone receptor (PR) signaling pathway - cell viability counter screen (AID 1346799; calls by dose curve; further: nearly all actives have a fitted effect of over 45% in size; further: potency means the concentration at half of the fitted maximal effect)
Procedure, shortened: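 Multiplexed viability read: CellTiter-Glo luminescence, 30 min RT, following LiveBLAzer FRET measurement on PR-UAS-bla HEK293T cells exposed to compounds 16 hr.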

[5] = qHTS assay to identify small molecule antagonists of the TGF-beta/Smad signaling pathway - cell viability counter screen (AID 1346824); further: nearly all actives have a fitted effect of over 50% in size
Procedure, shortened: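 SBE-bla HEK 293T cells were plated overnight at 37 C, then given compounds in DMSO plus TGF-beta1 (added as 0.25 ng/mL solution) for 5 hr. After the bla read, CellTiter-Glo was added to the same wells and luminescence read after 30 min at room temperature.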

[6] = qHTS assay to identify small molecule agonists of the TGF-beta/Smad signaling pathway - cell viability counter screen (AID 1346829); further: top concentration of the series differs between compounds; nearly all actives have a fitted effect of over 45% in size
Procedure, shortened: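 In parallel with the Smad reporter read, viability of HEK 293T cells stably carrying SBE-bla is quantified by ATP luminescence following 5 hr compound treatment.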

[7] = qHTS assay to identify small molecule agonists of the TGF-beta/Smad signaling pathway (AID 1346859; active means well fitted activation curve with a large enough effect in the signal ratio in the repeat runs, not every such curve was filed as active; the % refers to the signal ratio; further: series mostly up to about 77 µM)
Procedure, shortened: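 Screening used HEK 293T SBE-bla cells at 4,000/well. Test agents: 5 hr, 37 C. Detection: FRET substrate, 2 hr RT, then excitation 405 nm with emissions at 460 and 530 nm.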

[8] = Human pregnane X receptor (PXR) small molecule agonists, qHTS cell viability counter screen (AID 1346977); further: nearly all actives have a fitted effect of over 50% in size; further: potency means the concentration at half of the fitted maximal effect
Procedure, shortened: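 In each well, the PXR reporter HepG2 line was checked for viability: CellTiter-Fluor reagent added 23hr post-dosing, fluorescence read after 1hr incubation at 37C.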

[9] = biological target: Thyrotropin-releasing hormone receptor (Homo sapiens) (UniProt P34981); test: qHTS assay to identify small molecule antagonists of the thyrotropin-releasing hormone receptor (TRHR) signaling pathway (AID 1346877; active means well fitted inhibition curve with a large enough effect in the repeat runs, not every such curve was filed as active; further: series mostly up to about 51 µM)
Procedure, shortened: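 TRHR-expressing HEK293 cells loaded with calcium dye for 2 h at 37 C; compounds pre-incubated 5 min at room temperature before TRH challenge at 1 nM final. Intracellular calcium fluorescence read kinetically for 3 min; 15 concentrations in triplicate.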

[10] = biological target: Thyrotropin-releasing hormone receptor (Homo sapiens) (UniProt P34981); test: qHTS assay to identify small molecule agonists of the thyrotropin-releasing hormone receptor (TRHR) signaling pathway (AID 1346891; calls by dose curve; further: series mostly up to about 58 µM)
Procedure, shortened: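 Readout was intracellular calcium fluorescence in TRHR-Hek293 cells. Cells were incubated 18 h, dye-loaded 2 h at 37 °C, and treated with compound in agonist mode.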

Chain of Thyrotropin-releasing hormone receptor (Homo sapiens) (P34981 whole entry, looked up): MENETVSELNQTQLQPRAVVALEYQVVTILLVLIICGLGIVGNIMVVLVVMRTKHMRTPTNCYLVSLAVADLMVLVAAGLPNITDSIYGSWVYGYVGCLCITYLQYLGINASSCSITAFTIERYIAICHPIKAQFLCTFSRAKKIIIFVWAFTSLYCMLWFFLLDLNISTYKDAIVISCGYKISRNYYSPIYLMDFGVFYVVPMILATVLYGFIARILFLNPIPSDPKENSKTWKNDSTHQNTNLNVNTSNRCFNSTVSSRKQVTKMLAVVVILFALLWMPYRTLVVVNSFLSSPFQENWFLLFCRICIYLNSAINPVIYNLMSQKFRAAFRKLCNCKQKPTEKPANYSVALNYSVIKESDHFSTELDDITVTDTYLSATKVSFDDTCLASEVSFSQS
Chain of Progesterone receptor (Homo sapiens) (P06401 whole entry, looked up): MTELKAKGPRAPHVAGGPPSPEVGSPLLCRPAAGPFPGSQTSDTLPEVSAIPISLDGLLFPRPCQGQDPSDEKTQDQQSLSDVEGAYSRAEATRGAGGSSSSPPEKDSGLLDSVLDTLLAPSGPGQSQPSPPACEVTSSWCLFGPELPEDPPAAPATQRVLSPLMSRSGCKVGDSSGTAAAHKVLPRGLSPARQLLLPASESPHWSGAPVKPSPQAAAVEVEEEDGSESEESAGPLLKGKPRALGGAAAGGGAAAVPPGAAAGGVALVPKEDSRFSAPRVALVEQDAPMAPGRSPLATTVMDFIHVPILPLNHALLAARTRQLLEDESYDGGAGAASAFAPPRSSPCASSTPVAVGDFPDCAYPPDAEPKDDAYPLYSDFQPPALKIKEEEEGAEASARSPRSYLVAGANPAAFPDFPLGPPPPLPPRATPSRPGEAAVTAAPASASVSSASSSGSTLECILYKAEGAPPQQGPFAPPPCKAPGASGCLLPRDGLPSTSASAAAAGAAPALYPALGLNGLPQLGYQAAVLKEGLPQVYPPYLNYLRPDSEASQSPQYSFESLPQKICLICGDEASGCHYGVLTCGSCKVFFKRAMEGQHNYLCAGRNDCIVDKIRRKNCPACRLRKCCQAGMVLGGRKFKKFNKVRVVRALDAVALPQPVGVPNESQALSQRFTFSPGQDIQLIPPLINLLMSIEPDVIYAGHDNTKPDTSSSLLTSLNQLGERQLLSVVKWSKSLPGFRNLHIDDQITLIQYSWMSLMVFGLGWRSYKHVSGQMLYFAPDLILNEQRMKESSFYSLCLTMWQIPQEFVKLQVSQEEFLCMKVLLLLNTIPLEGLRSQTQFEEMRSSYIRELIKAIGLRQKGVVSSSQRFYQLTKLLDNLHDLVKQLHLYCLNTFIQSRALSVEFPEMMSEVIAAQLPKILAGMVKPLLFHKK

Row | Compound | Potency [1] | Potency [2] | Potency [3] | Potency [4] | Potency [5] | Potency [6] | outcome [7] | Potency [8] | Potency [9] | Potency [10]
1 | C[N+](C)(C)CCO | inactive | inactive | inactive | inactive | inactive | inactive | inactive | inactive |  | 
2 | COC(=O)C(C)Oc1ccc(Oc2ncc(C(F)(F)F)cc2Cl)cc1 (centres undefined) | inactive | inactive | inactive | inactive | inactive | inactive | inactive | inactive | inactive | 
3 | CC/C(=C(/CC)c1ccc(O)cc1)c1ccc(O)cc1 | inactive | 12.2 µM (active) | 60.6 µM (active) | inactive | inactive | inactive | inactive | inactive | inactive | 
4 | CCCCCCOCCOCCO | inactive | inactive | inactive | inactive | inactive | inactive | inactive | inactive |  | 
5 | O=C(O)COCCN1CCN(C(c2ccccc2)c2ccc(Cl)cc2)CC1 (centres undefined) | inactive | inactive | inactive | inactive | inactive | inactive | inactive | inactive | inactive | 
6 | NCCOCCO | inactive | inactive | inactive | inactive | inactive | inactive | inactive | inactive | inactive | 
7 | CC/C=C\C/C=C\C/C=C\CCCCCCCC(=O)O |  |  | inactive |  | inactive | inactive | inactive | inactive | inactive | inactive
8 | CCC(=O)O[C@H]1[C@H](O[C@@H]2[C@@H](C)[C@H](O[C@H]3C[C@@](C)(OC)[C@@H](O)[C@H](C)O3)[C@@H](C)C(=O)O[C@H](CC)[C@@](C)(O)[C@H](O)[C@@H](C)C(=O)[C@H](C)C[C@@]2(C)O)O[C@H](C)C[C@@H]1N(C)C | inactive | inactive |  | 14.4 µM (active) and inactive | inactive | inactive | inactive | 36.1 µM (active) and inactive |  | 
9 | CC(=O)Oc1ccc(C(c2ccc(OC(C)=O)cc2)c2ccccn2)cc1 | inactive | inactive | inactive | inactive | inactive | inactive |  | inactive | inactive | 
10 | CC1(C)C(C=C(Cl)Cl)C1C(=O)OCc1cccc(Oc2ccccc2)c1 (centres undefined) | inactive |  | inactive | inactive | inactive | inactive | inactive | inactive | inactive | inactive
11 | C[C@]12CC[C@@H]3c4ccc(O)cc4CC[C@H]3[C@@H]1CC[C@H]2O | inactive |  |  |  | inactive | inactive | inactive | inactive | inactive | 
12 | C=C[C@H]1CN2CC[C@H]1C[C@@H]2[C@@H](O)c1ccnc2ccc(OC)cc12 | inactive | inactive | inactive | inactive |  | inactive | inactive | inactive | inactive | 
13 | CN(Cc1cnc2nc(N)nc(N)c2n1)c1ccc(C(=O)N[C@@H](CCC(=O)O)C(=O)O)cc1 | inactive | 0.133 µM (active) | inactive | inactive |  |  | inactive | inactive |  | 
14 | C=C[C@@]1(C)CC(=O)[C@]2(O)[C@@]3(C)[C@@H](O)CCC(C)(C)[C@@H]3[C@H](O)[C@H](OC(C)=O)[C@@]2(C)O1 | inactive |  | 24.3 µM (active) and 15 µM (active) | 12.2 µM (active) and 16.8 µM (active) | inactive | inactive | inactive | inactive |  | 
15 | CC1(C)O[C@@H]2C[C@H]3[C@@H]4C[C@H](F)C5=CC(=O)C=C[C@]5(C)[C@@]4(F)[C@@H](O)C[C@]3(C)[C@]2(C(=O)CO)O1 |  | inactive | inactive |  | inactive | inactive | inactive | inactive | inactive | inactive
16 | CC(C)(C)c1cccc(C(C)(C)C)c1O | inactive | inactive | inactive |  | inactive | inactive | inactive | inactive |  | 
17 | O=C(O)CCCCCCCCCCCC(=O)O | inactive | inactive | inactive | inactive | inactive | inactive |  | inactive | inactive | inactive
18 | CC1(C)NC(=O)N(c2ccc([N+](=O)[O-])c(C(F)(F)F)c2)C1=O | inactive | 17.2 µM (active) and 11.9 µM (active) | inactive |  | inactive | inactive | inactive | inactive | inactive | inactive
19 | OC[C@H]1O[C@@H]2O[C@H]3[C@H](O)[C@@H](O)[C@@H](O[C@H]4[C@H](O)[C@@H](O)[C@@H](O[C@H]5[C@H](O)[C@@H](O)[C@@H](O[C@H]6[C@H](O)[C@@H](O)[C@@H](O[C@H]7[C@H](O)[C@@H](O)[C@@H](O[C@H]1[C@H](O)[C@H]2O)O[C@@H]7CO)O[C@@H]6CO)O[C@@H]5CO)O[C@@H]4CO)O[C@@H]3CO | inactive | inactive and 22.9 µM (active) | inactive |  | inactive | inactive | inactive | inactive | inactive | 
20 | Cc1cccc(Nc2ccccc2C(=O)O)c1C | inactive |  | inactive | inactive | inactive | inactive | inactive | inactive | inactive | 
21 | NCCN | inactive |  | inactive | inactive | inactive | inactive | inactive | inactive |  | 
22 | COc1ccc(-c2coc3cc(O)cc(O)c3c2=O)cc1 | inactive | 6.11 µM (active) | inactive |  | inactive | inactive | inactive |  | inactive | inactive
23 | CC(=O)O[C@]1(C(C)=O)CC[C@H]2[C@@H]3C=C(C)C4=CC(=O)CC[C@]4(C)[C@H]3CC[C@@]21C | 0.0039 µM (active) | inactive |  |  | inactive | inactive |  | inactive |  | 
24 | Oc1c(Cl)ccc(Cl)c1Cl |  | inactive | inactive | inactive | inactive | inactive | inactive | inactive | inactive | 
25 | Cc1ccc([N+](=O)[O-])c(C)c1 | inactive | inactive |  | 19.3 µM (active) and inactive | inactive | inactive | inactive | inactive | inactive | 
26 | C[C@]12C=CC(=O)C=C1CC[C@H]1[C@@H]3C[C@@H](O)[C@](O)(C(=O)CO)[C@@]3(C)C[C@H](O)[C@@]12F | inactive | inactive | inactive | inactive | inactive | inactive | inactive | inactive |  | 
27 | CC(=O)O[C@]1(C(C)=O)CC[C@H]2[C@@H]3C=C(Cl)C4=CC(=O)CC[C@]4(C)[C@H]3CC[C@@]21C |  | inactive | inactive |  | inactive | inactive |  | inactive | inactive | 
28 | C=C1C[C@H]2[C@@H]3C=C(C)C4=CC(=O)CC[C@]4(C)[C@H]3CC[C@]2(C)[C@@]1(OC(C)=O)C(C)=O |  | inactive |  |  | inactive | inactive | inactive | inactive | inactive | inactive
29 | Nc1ccc2c(O)cc(S(=O)(=O)O)cc2c1 | inactive |  |  | inactive and 9.69 µM (active) | inactive | inactive | inactive | 28.2 µM (active) and 21.7 µM (active) | inactive | inactive
